# Source: the supplement of paper PMC10849652
# About 7,900 targets were measured; listed, in parts, are those with a hit and a random draw of the rest. About 0.6% of all pairs of compound and target were hits. Values without a mark were called inactive.
# Tests used:
# Assay in all cases: log2 fold change, soluble protein after heating vs DMSO (PISA); higher = thermal stabilisation; K562 cells, 10 uM, 30 min; active = over 0.2 and 3.5 SD of the protein, either way, in both replicates (recomputed)
# [1] = compound: NC(=O)Nc1cc(-c2cccc(F)c2)sc1C(=O)N[C@H]1CCCNC1
# How it was run: (§1)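 Soluble protein was quantified by TMTpro 16plex LC-MS/MS after channel sums were equalised. It was obtained as the supernatant after 21,000xg for 90 min from pooled aliquots of K562 cells (2×10^6 cells/mL, 10 μM compound, 30 min) heated for 3 min across 48°C-58°C and extracted in PBS with 0.5% NP-40 at 4°C. Thermal stability values are relative to control samples and come from duplicates. They are given as log2 fold changes.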
# [2] = compound: NC1(c2ccc(-c3nc4ccn5c(=O)[nH]nc5c4cc3-c3ccccc3)cc2)CCC1
# How it was run: as §1
# [3] = compound: NCC(=O)Nc1ccc(-n2nc(C(F)(F)F)cc2-c2ccc3c(ccc4ccccc43)c2)cc1
# How it was run: as §1
# entinostat = compound: Nc1ccccc1NC(=O)c1ccc(CNC(=O)OCc2cccnc2)cc1 [entinostat]
# How it was run: as §1
# citarinostat = compound: O=C(CCCCCCNC(=O)c1cnc(N(c2ccccc2)c2ccccc2Cl)nc1)NO [citarinostat]
# How it was run: as §1
# silmitasertib = compound: O=C(O)c1ccc2c(c1)nc(Nc1cccc(Cl)c1)c1ccncc12 [silmitasertib]
# How it was run: as §1
# [4] = compound: O=C1NC(=O)C(c2cnc3ccccn23)=C1c1cn2c3c(cc(F)cc13)CN(C(=O)N1CCCCC1)CC2
# How it was run: as §1
# [5] = compound: c1cc(OCCN2CCCCC2)cc(-c2n[nH]c3ccc(-c4nnc[nH]4)cc23)c1
# How it was run: as §1
# [6] = compound: NC(=O)c1cnc(N[C@@H]2CCCC[C@@H]2N)nc1Nc1cccc(-n2nccn2)c1
# How it was run: as §1
# vorinostat = compound: O=C(CCCCCCC(=O)Nc1ccccc1)NO [vorinostat]
# How it was run: as §1
# Sequence of UniProt Q9Y248 (Q9Y248 whole entry, looked up): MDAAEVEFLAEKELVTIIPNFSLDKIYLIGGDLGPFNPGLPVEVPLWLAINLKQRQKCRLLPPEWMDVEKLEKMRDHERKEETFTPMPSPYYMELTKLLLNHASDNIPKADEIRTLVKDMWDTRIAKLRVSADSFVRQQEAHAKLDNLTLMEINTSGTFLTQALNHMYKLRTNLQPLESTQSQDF
# Sequence of UniProt P54652 (P54652 whole entry, looked up): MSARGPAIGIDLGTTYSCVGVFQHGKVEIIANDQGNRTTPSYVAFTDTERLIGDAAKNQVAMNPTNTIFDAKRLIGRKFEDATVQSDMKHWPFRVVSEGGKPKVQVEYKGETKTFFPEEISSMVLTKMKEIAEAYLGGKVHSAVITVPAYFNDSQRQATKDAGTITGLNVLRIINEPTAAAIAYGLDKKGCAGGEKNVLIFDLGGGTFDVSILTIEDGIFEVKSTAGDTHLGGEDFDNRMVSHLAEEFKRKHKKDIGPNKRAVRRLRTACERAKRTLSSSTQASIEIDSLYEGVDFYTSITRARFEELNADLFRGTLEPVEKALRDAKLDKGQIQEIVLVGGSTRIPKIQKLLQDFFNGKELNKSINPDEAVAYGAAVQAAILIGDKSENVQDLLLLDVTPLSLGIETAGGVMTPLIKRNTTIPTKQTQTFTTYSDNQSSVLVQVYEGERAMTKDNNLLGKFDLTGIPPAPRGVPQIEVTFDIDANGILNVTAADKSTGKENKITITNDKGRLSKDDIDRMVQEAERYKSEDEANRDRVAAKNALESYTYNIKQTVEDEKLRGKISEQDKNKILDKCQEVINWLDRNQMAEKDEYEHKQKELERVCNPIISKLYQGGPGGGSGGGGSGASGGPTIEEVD
# Sequence of UniProt Q96SL8 (Q96SL8 whole entry, looked up): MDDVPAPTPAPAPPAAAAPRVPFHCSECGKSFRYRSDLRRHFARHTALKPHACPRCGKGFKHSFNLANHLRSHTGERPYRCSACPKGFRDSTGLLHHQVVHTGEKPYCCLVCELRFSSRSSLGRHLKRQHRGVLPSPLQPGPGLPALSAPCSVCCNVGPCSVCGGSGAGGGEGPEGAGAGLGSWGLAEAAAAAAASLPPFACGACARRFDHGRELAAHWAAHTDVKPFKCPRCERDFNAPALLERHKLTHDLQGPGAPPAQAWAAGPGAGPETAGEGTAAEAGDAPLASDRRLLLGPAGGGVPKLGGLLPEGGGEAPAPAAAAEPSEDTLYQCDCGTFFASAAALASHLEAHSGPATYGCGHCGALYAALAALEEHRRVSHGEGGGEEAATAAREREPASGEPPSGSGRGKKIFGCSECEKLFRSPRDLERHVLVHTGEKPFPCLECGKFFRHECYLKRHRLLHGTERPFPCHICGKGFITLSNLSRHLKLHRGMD
# Sequence of UniProt Q13227 (Q13227 whole entry, looked up): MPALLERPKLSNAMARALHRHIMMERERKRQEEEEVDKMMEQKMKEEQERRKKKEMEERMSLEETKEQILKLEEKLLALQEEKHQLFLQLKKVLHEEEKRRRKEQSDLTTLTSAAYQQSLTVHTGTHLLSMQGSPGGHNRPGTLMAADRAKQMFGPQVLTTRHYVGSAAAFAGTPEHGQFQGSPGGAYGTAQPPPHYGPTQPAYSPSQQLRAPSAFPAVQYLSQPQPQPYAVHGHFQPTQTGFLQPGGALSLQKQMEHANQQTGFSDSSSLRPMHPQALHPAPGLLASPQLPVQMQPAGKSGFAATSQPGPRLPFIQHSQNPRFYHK
# Sequence of UniProt Q9UJY4 (Q9UJY4 whole entry, looked up): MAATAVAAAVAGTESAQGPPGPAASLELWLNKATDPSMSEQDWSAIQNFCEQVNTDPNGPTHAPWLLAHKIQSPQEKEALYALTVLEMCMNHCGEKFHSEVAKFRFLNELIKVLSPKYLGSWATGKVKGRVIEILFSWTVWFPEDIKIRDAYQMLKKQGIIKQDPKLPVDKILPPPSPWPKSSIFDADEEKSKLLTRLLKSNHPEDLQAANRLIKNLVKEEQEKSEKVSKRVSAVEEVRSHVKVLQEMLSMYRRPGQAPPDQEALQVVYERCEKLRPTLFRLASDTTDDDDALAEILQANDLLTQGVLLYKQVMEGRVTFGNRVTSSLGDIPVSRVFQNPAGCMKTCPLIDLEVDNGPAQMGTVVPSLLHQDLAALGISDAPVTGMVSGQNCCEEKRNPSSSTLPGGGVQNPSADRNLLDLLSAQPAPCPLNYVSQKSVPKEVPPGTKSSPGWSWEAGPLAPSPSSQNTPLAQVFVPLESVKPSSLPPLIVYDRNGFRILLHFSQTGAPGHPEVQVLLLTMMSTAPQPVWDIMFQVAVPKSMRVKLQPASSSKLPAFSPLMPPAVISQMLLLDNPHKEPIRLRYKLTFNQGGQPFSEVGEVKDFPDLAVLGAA
# Sequence of UniProt Q53T59 (Q53T59 whole entry, looked up): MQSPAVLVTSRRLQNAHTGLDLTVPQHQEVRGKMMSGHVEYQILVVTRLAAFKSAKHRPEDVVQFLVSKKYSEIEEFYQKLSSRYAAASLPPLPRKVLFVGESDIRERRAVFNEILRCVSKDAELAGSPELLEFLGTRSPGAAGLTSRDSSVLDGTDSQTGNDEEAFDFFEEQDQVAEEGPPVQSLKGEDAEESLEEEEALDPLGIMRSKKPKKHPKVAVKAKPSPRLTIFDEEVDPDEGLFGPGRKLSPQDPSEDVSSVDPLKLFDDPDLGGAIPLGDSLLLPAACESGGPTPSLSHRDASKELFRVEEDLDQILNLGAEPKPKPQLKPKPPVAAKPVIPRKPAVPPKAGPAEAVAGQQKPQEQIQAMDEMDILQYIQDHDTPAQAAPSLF
# Sequence of UniProt I6L899 (I6L899 whole entry, looked up): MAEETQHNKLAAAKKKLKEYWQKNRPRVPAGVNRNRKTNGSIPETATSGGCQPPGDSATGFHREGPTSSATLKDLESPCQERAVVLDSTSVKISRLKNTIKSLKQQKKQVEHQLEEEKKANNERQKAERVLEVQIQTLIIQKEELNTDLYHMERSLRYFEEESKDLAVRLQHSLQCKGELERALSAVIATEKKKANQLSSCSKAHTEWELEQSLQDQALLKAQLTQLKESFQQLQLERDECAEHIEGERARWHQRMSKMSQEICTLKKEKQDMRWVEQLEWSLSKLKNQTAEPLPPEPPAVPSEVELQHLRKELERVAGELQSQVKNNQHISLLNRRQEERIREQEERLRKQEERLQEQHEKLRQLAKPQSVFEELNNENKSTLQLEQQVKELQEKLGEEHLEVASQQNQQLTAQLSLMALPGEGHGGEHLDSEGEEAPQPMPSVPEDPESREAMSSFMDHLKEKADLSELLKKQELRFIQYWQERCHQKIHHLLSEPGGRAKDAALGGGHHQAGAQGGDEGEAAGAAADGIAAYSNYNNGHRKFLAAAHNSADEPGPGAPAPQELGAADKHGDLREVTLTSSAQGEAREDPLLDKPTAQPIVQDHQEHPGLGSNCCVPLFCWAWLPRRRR
# Sequence of UniProt Q9Y324 (Q9Y324 whole entry, looked up): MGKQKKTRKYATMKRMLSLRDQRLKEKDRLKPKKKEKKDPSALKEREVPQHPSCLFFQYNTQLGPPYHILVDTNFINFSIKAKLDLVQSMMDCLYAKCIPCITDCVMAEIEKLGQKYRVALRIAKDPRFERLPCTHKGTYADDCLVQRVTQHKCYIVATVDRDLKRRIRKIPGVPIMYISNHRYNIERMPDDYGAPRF
# Sequence of UniProt A6NDN3 (A6NDN3 whole entry, looked up): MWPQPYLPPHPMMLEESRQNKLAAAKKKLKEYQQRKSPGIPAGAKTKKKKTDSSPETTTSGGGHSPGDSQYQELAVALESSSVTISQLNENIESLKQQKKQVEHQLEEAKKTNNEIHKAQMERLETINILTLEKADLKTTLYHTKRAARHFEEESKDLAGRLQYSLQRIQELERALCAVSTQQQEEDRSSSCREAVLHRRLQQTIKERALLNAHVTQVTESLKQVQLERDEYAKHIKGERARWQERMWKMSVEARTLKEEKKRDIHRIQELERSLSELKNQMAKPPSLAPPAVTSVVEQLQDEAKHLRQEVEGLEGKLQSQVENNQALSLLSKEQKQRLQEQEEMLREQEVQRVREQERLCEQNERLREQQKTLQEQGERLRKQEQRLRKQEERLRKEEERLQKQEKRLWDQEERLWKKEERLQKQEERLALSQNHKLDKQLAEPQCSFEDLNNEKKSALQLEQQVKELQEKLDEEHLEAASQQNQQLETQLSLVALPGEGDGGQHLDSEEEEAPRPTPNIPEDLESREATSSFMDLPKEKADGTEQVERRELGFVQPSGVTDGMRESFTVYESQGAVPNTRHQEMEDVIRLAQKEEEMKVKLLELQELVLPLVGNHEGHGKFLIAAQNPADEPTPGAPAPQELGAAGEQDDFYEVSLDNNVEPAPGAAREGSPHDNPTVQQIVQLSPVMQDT
# Sequence of UniProt Q04446 (Q04446 whole entry, looked up): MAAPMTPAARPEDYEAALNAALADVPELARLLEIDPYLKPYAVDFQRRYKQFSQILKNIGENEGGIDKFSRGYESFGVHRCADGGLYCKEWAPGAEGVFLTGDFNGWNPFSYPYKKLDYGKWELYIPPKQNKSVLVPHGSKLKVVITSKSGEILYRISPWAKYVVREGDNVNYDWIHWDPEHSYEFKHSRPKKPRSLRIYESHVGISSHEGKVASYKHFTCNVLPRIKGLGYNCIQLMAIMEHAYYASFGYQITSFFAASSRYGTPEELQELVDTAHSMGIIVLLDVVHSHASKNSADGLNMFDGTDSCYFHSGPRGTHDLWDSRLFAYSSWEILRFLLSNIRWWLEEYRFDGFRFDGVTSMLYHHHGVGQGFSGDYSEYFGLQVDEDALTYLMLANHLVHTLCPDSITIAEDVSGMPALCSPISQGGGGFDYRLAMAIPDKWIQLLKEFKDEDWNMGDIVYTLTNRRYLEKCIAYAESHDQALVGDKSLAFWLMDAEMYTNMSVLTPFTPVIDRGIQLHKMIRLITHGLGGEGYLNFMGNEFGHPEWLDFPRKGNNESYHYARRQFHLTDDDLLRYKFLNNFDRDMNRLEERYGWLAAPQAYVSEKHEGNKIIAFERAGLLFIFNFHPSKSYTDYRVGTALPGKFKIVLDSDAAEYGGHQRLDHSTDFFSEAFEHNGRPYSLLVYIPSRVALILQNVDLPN
Target,log2 fold change [1],log2 fold change [2],log2 fold change [3],log2 fold change (entinostat),log2 fold change (citarinostat),log2 fold change (silmitasertib),log2 fold change [4],log2 fold change [5],log2 fold change [6],log2 fold change (vorinostat)
GPS2 (UniProt Q13227),0.041,0.079,-0.106,-0.015,-0.023,0.031,-0.005,-0.092,–,–
HDAC7 isoform 5 (UniProt Q8WUI4),0.009,0.188,-0.036,–,0.032,0.021,0.032,-0.163,0.123,0.027
IFITM3 (UniProt Q01628),-0.074,-0.089,0.14,0.008,0.232,-0.111,0.072,-0.164,0.1,–
HDAC2 (UniProt Q92769),-0.01,-0.013,-0.039,–,1.04 (active),0.04,-0.021,-0.041,-0.037,–
GBE1 (UniProt Q04446),–,-0.214,-0.07,–,0.09,0.031,-0.049,-0.057,-0.11,–
IGF2 isoform 3 (UniProt P01344),–,–,-0.004,–,–,–,–,–,–,–
FIZ1 (UniProt Q96SL8),0.026,0.097,0.061,-0.257,-0.12,-0.103,0.06,0.041,–,0.044
GOLGA6B (UniProt A6NDN3),0.048,-0.054,0.001,0.007,–,0.022,0.051,–,–,0.114
HS1BP3 (UniProt Q53T59),-0.059,–,0.027,-0.05,0.115,–,-0.016,0.108,-0.075,–
HNRNPK isoform 3 (UniProt P61978),-0.06,0.052,-0.182,0.023,-0.009,0.028,0.159,-0.102,–,0.035
H3-3A (UniProt P84243),0.072,-0.095,-0.096,0.104,0.157,-0.046,–,0.028,–,–
GREB1 (UniProt Q4ZG55),0.029,–,-0.002,0.012,–,–,0.036,–,-0.103,–
FAT1 (UniProt Q14517),-0.018,0,-0.075,0.015,–,0.176,-0.051,–,–,-0.04
HEATR3 (UniProt Q7Z4Q2),0,-0.248,-0.103,0.052,0.075,0.02,-0.051,0.047,–,-0.017
FGG (UniProt P02679),–,–,–,–,–,–,–,–,–,-0.001
GGA2 (UniProt Q9UJY4),0.02,-0.208,0.01,0.032,0.042,0.033,0.152,-0.034,-0.02,–
GPNMB (UniProt Q14956),–,–,–,–,-0.125,–,-0.015,0.727,–,–
IDH3A isoform 2 (UniProt P50213),–,–,–,–,–,–,–,–,-0.06,–
HNRNPUL1 (UniProt M0R247),-0.056,–,–,-0.352,-0.227,–,–,-0.014,-0.629,–
GSTT1 (UniProt P30711),–,0.03,0.08,–,-0.018,-0.074,0.019,-0.012,0.012,-0.022
FCF1 (UniProt Q9Y324),0.244,0.097,0.36,0,-0.137,0.099,0.349,-0.375,–,-0.045
GOLGA8R (UniProt I6L899),–,–,0.02,–,0.09,–,–,0.006,-0.1,0.073
GINS2 (UniProt Q9Y248),-0.086,-0.024,0.022,0.533 (active),0.028,-0.031,-0.163,-0.026,–,-0.01
GSE1 (UniProt Q14687),–,–,-0.044,–,–,–,–,–,–,–
FBXO9 (UniProt Q9UK97),–,-0.079,-0.112,–,0.157,0.132,–,0.054,–,0.109
"HBZ, A0A494C057",–,-0.022,–,–,-0.197,0.005,–,0.876,–,–
HSPA2 (UniProt P54652),-0.015,-0.071,–,-0.039,–,0.006,–,–,0.076,–
